Bioassay records (PubChem BioAssay)
FBW7 activator = FBW7 E3 ligase activators, primary screen, biochemical, AlphaScreen, human; F-box/WD repeat-containing protein 7 (Homo sapiens), Q969H0; AlphaScreen FBW7–phospho-cyclin E peptide binding, activator screen; normalized activity (activation), % at 26.1 µM; AID 1259310, 2017; actives 0.13% (n = 650,000); in the data active = normalized activity above about 1.9%;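 note: purified mutant Fbw7 with reduced substrate affinity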
GPR151 ag = activators of human GPR151, primary screen, cell-based, PathHunter beta-arrestin, luminescence; activation, % at 11.2 µM; AID 1508602, 2020; PathHunter beta-arrestin GPR151 cells; actives 1% (n = 650,000); in the data active = activation above about 4.9%;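 note: 0% = median of compound wells and 100% = cells with positive control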
Target sequence (Q8TDV0 whole entry, looked up): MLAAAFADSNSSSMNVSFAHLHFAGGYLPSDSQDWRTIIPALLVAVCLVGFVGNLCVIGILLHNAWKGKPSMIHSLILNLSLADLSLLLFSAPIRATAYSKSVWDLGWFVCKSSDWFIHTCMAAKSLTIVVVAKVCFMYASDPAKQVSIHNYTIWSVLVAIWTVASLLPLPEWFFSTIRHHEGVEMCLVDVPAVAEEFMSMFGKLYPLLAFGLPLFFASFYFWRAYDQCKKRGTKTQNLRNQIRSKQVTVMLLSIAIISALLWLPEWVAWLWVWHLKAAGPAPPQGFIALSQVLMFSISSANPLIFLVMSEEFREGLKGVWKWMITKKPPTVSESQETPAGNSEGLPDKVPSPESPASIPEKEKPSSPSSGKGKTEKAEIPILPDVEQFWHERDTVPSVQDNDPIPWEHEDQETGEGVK
MITF inh = MITF inhibitors, primary screen, biochemical, AlphaScreen, human. Microphthalmia-associated transcription factor (Homo sapiens), O75030. AlphaScreen MITF homodimerization, bead proximity signal. inhibition, % at 2.6 µM. actives 0.91% (n = 650,000); in the data active = inhibition above about 50%;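 note: 0% = vehicle wells with protein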
TEAD-YAP inh = TEAD-YAP interaction inhibition, primary screen, TEAD-YAP interaction inhibitor project, luminescence, HEK-TIYL cells | AID 1259422, 2018 | inhibition, % at 9.12 µM | TEAD-Gal4/YAP UAS-luciferase luminescence | actives 1.4% (n = 640,000); in the data active = inhibition above about 32%;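 note: 0% = median of test compound wells and 100% = reference inhibitor wells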
MITF inh conf = MITF inhibitors, retest of hits, confirmation, biochemical, AlphaScreen, triplicate | AlphaScreen MITF homodimerization, biotin/His-MITF beads | AID 1259372, 2018 | shares compounds with MITF inh | inhibition, % at 2.6 µM | actives 16% (n = 4,700);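 active = inhibition above a cutoff derived from the DMSO control wells, cut at about 28% in these data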;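 note: 0% = MITF dimer wells with DMSO only; inhibitors lower the bead chemiluminescence by keeping MITF from dimerizing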
AlphaScreen intf2 = AlphaScreen optical interference compounds, counter-screen for MITF inhibitor project, biochemical, triplicate | inhibition, % at 2.6 µM | AID 1259376, 2018 | shares compounds with MITF inh | actives 7.6% (n = 4,700) | LysRS AlphaScreen counterscreen, signal interference;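 active = inhibition above a cutoff derived from the DMSO control wells, cut at about 30% in these data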
Starred values were filed as active, the others as inactive; / = no result given. A selection: hits, their analogues and other compounds. The true share with any hit is near 3.5%.

SMILES	FBW7 activator	GPR151 ag	MITF inh	TEAD-YAP inh	MITF inh conf	AlphaScreen intf2
COc1ccc(-c2nnc(SCC(=O)N(C)Cc3ccccc3)o2)cc1	0	2	9	11	/	/
COc1ccc(C(=O)Nc2nc3c(s2)CN(Cc2ccccc2)CC3)cc1OC	0	2	3	1	/	/
COc1cc(Nc2nc(NC3CC3)c3ncn(C(C)C)c3n2)cc(OC)c1OC	0	-1	-9	-45	/	/
COc1ccc(CN2CCN(Cc3ccc(C(F)(F)F)cc3)CC2)cc1	0	1	86*	7	6	14
O=c1[nH]c(CNCCN2CCOCC2)nc2sc3c(c12)CCC3	-1	-1	105*	2	19	100*
Cc1ccc(C(=O)Nc2cc(C(=O)N3CCCC3)cn(C)c2=O)s1	0	-2	-1	3	/	/
O=C(Nc1cccnc1Cl)C1CC(c2ccccc2F)=NO1 (configuration not stated)	1	0	17	1	/	/
CC(C)CN(CC(C)C)C(=S)NC1CCCCC1	0	0	69*	5	8	8
Cc1c(C(=O)Nc2c(F)cccc2F)sc2nc[nH]c(=O)c12	0	0	7	13	/	/
Cc1ccc(C(=O)COC(=O)c2cc(-c3ccc(C)c(C)c3)nc3ccc(C)cc23)cc1	0	0	1	7	/	/
CCN1CCN(C(=O)c2sc3ncnc(N4CCN(c5ccccn5)CC4)c3c2C)CC1	0	0	6	19	/	/
Nc1nc(-c2cccnc2)nn1C(=O)c1ccc([N+](=O)[O-])cc1	0	-2	55*	6	12	17
COc1cc(-c2nc3sc4c(c3c(=O)[nH]2)CCCC4)ccc1OC(=O)c1ccc(F)cc1	0	0	75*	3	-2	-5
COCCCNC(=O)c1ccc(OC)cc1	0	-2	23	-10	/	/
CCc1ccc(CN2CCC(C(=O)N3CCCC3)CC2)cc1	0	-1	58*	-1	14	19
COc1ccc(CN2CCN(Cc3ccc(OC)cc3OC)CC2)cc1	0	0	65*	1	5	13
CC(C)(C)C(=O)Nc1ccccc1Sc1ncnc2sc3c(c12)CCCC3	0	3	0	5	/	/
Oc1ccc(Cl)c2cccnc12	0	-1	18	4	/	/
COc1cc(CN2CCN(Cc3ccccc3C)CC2)cc(OC)c1O	0	-1	59*	-5	-8	-1
C=CCN(CC=C)CCCOc1ccc(C)cc1OC	1	-2	55*	-2	11	7
CCCCC[C@H](O)/C=C/[C@H]1C(=O)C[C@H](O)[C@@H]1C/C=C\CCCC(=O)OCC(O)CO (some centres not stated)	/	1	71*	/	-6	-3
c1ccc(CSc2ccc(-c3ccccn3)nn2)nc1	-2	-2	86*	-10	96*	100*
CCOc1cc([N+](=O)[O-])cc(/C=N/NC(=O)COc2c(C)ccc(C)c2C)c1O	0	2	-3	0	/	/
CC1=C(C(=O)OC(C)C)C(c2ccccc2[N+](=O)[O-])NC(=O)N1C (configuration not stated)	0	0	-6	-7	/	/
c1ccc(CCCN2CCN(Cc3cccnc3)CC2)cc1	0	-2	83*	-2	19	19
SMILES	FBW7 activator	GPR151 ag	MITF inh	TEAD-YAP inh	MITF inh conf	AlphaScreen intf2
Cc1cccc(Cc2c(C)nc3c(C(=O)N4CCCC4)cnn3c2C)c1	0	2	-1	-6	/	/
COC(=O)c1ccc(NC(=O)C(C)N(c2ccc(C)c(C)c2)S(C)(=O)=O)cc1 (configuration not stated)	0	2	5	-6	/	/
CCOC(=O)c1cnc2c(C)cc(Cl)cc2c1Nc1cccc(C)c1	0	0	16	-8	/	/
COc1cc(C(=O)Nc2ccc(F)cc2F)cc(OC)c1OC	0	0	-19	-9	/	/
OC(CNCc1ccccn1)c1ccccc1 (configuration not stated)	-1	0	54*	-9	7	43*
CCN1CCN(CCCOc2ccc(Cl)cc2Br)CC1	0	2	68*	-15	14	20
COc1ccc(CN2CCN(Cc3ccccc3Cl)CC2)c(OC)c1OC	0	0	54*	4	14	18
